Assay results published in PubChem BioAssay AID602449 (Sanford-Burnham Center for Chemical Genomics, 2012).
Out of some 360,000 compounds screened, about 5,000 (1.4%) were called active.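 Rule for the calls: active = inhibition of 50% or more, scaled per plate between neutral and stimulator controls; inactive = the rest.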 This excerpt belongs to a sample that is enriched for actives.

Assay: blockers of Ca2+-induced mitochondrial swelling – biochemical, isolated mouse mitochondria, absorbance, primary screen (AID 602449);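 note: 0% = DMSO wells given calcium and 100% = 1 mM EGTA wells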
Conditions: 30 min, at 10 µM, stronger effect = higher value

| SMILES | inhibition |
| --- | --- |
| CCc1nc2c(OCc3ccccc3)cccn2c1N(C)C(=O)c1ccco1 | 0% (inactive) |
| COc1ccc(C(C)NC(=O)C2CCCC2)cc1 (stereo unspecified) | 0.1% (inactive) |
| O=C(C1CCC1)N1CCc2cc(S(=O)(=O)NCc3cccnc3)ccc21 | -1.1% (inactive) |
| O=C(/C=C/c1ccc(F)cc1)Nc1cccc(S(=O)(=O)Nc2cccc(C(F)(F)F)c2)c1 | 92.8% (active) |
| CN(C)CCNC(=O)c1ccc(-c2cn3c(-c4ccc(Oc5ccccc5)cc4)cnc3cn2)cc1 | -1.4% (inactive) |
| CC1(C)CC(=O)c2cc(OCC(=O)NCC3CCCO3)ccc2O1 (stereo unspecified) | -1.4% (inactive) |
| c1ccc2cc3c(NCCN4CCOCC4)ccnc3cc2c1 | 1.4% (inactive) |
| c1ccc(CSCCc2ccncc2)cc1 | 4% (inactive) |
| CCN1CCN(Cc2c(O)ccc3c(=O)c(-c4ccc(OC)c(OC)c4)c(C(F)(F)F)oc23)CC1 | -2% (inactive) |
| Cn1nnnc1SCC(=O)Nc1cccc(S(=O)(=O)N2CCCCC2)c1 | -0.1% (inactive) |
| COc1ccc(C(=O)C2CCCN(C(=O)c3cc(C)on3)C2)cc1F (stereo unspecified) | -1.4% (inactive) |
| CCCCOC(=O)CNc1nnc(SCC(=O)OCC)[nH]c1=O | 77.3% (active) |
| O=C1CC(c2ccccc2)=NN1c1ccc([N+](=O)[O-])cc1 | 91.3% (active) |
| COc1cc(NC(=O)Nc2ccc(C)cc2)cc([N+](=O)[O-])c1 | 104% (active) |
| FC(F)(F)c1cccc(NC(=S)Nc2cccc(Cl)c2)c1 | 97.6% (active) |
| Cc1ccc(NC(=O)NNC(=O)c2sccc2-n2cccc2)cc1 | 1.7% (inactive) |
| O=C(NCCNc1ccc([N+](=O)[O-])cc1Cl)c1ccccc1F | 1% (inactive) |
| COc1ccc(Sc2ccc(NC(=O)c3cccc(Cl)c3)cc2C#N)cc1 | 80.5% (active) |
| CSCCC1NC(=O)N(CC(=O)Nc2cccc(S(=O)(=O)N3CCCCCC3)c2)C1=O (stereo unspecified) | 1.2% (inactive) |
| O=C(Cc1ccccc1)N1CCN(S(=O)(=O)c2ccc([N+](=O)[O-])cc2)CC1 | -3.8% (inactive) |
| O=C(Nc1ccccc1)c1ccc2nsnc2c1 | -1.8% (inactive) |

| SMILES | inhibition |
| --- | --- |
| C[C@@H](CN1CCC[C@H]1CN1C(N)=NC[C@@H]1Cc1ccccc1)N1C[C@@H](Cc2ccccc2)N(CCCC2CCCC2)C1=N | 73.7% (active) |
| Cc1ccc(N(CCC(=O)O)S(=O)(=O)c2cccc(C(F)(F)F)c2)cc1 | 1.1% (inactive) |
| COc1ccc(NS(=O)(=O)c2cc(NC(=O)C3CCCCC3)ccc2N2CCOCC2)cc1 | -0.4% (inactive) |
| Cc1cc(C(=O)CSc2nc(N)cc(=O)[nH]2)c(C)n1CCc1ccc(Cl)cc1 | -9% (inactive) |
| CCc1ccc(CN(C)C(C)C(=O)Nc2ccc(S(=O)(=O)N3CCCC3)cc2)cc1 (stereo unspecified) | 0.2% (inactive) |
| COc1cccc(CNc2nc(NCc3cccs3)nc3ccsc23)c1 | 77.8% (active) |
| COC(=O)C(Cc1c[nH]c2ccccc12)NC(=O)CCNC(=O)c1ccco1 (stereo unspecified) | -1% (inactive) |
| COc1ccc(S(=O)(=O)N2CCN(C(C)C(=O)Nc3ccc(C(C)C)cc3)CC2)cc1 (stereo unspecified) | 0.5% (inactive) |
| CCO/N=C(/C)c1c(O)cc(-c2ccccc2)n(-c2ccccc2)c1=O | 8.8% (inactive) |
| COc1ccccc1N(CC(=O)Nc1ccc(C(F)(F)F)cc1)S(C)(=O)=O | -0.2% (inactive) |
| CCc1nc2ccc(C(=O)NCCNC(C)=O)cn2c1N(CC)Cc1cccc(Br)c1 | -0.2% (inactive) |
| Cc1ccc(C2(C(F)(F)F)N=C3Sc4cc(C)cc(C)c4N3C(=O)N2)cc1 (stereo unspecified) | 5.4% (inactive) |
| CCC(C(=O)NCc1ccccc1)n1c(Cc2cc(F)cc(F)c2)nc2ccccc21 (stereo unspecified) | 2.2% (inactive) |
| CC1CCCCC1NCC(=O)Nc1ccccc1C(=O)Nc1ccccc1 (stereo unspecified) | 1.8% (inactive) |
| CC1(C(=O)O)CCC(C(=O)Nc2ccc(Cl)c(Cl)c2)C1(C)C (stereo unspecified) | 3.1% (inactive) |
| COc1ccc(C(=O)OCC(=O)Nc2cccc(C(C)=O)c2)cc1OC | -2% (inactive) |
| COc1cccc(N(Cc2nnc3n2CCCCC3)C(=O)Nc2ccccc2F)c1 | 0.7% (inactive) |
| CN(Cc1cnccn1)C(=O)c1cc(COc2cccc(C(F)(F)F)c2)on1 | 0% (inactive) |
| Cc1ccc(C(=O)OCC(=O)NC2CCCCCCC2)cc1C | -1.2% (inactive) |
| O=C(COc1ccccc1F)NNC(=O)c1cc(Br)ccc1Cl | -1.8% (inactive) |
| O=c1c2ccccc2nc2n1C(CSc1ccc(Cl)cc1)CN2 (stereo unspecified) | -1.7% (inactive) |

| SMILES | inhibition |
| --- | --- |
| O=C(c1ccc(N2CCOCC2)c([N+](=O)[O-])c1)N1CCN(c2ccccc2F)CC1 | 0% (inactive) |
| COc1ccc(C(=O)CSc2n[nH]c(N)n2)cc1 | -1% (inactive) |
| CCc1nc2c(=O)[nH]cnc2o1 | -1.8% (inactive) |
| O=C(COC(=O)c1ccc(NS(=O)(=O)c2cccs2)cc1O)Nc1ccc(F)cc1 | 4.7% (inactive) |
| CSc1nsc(NC(=O)Nc2ccccc2)n1 | 85.4% (active) |
| CCC1C=C(c2ccccc2)C=CN=C1N(CC)CC (stereo unspecified) | -0.1% (inactive) |
| O=C(c1cc(-c2ccc(O)cc2)on1)N1CCOCC1 | -1.3% (inactive) |
| CC(C)(C)n1c(=O)[nH]c2c(c1=O)CCC2 | -1.7% (inactive) |
| S=C(Nc1ccc(Br)cc1)NC1CCN(Cc2ccccc2)CC1 | 3.1% (inactive) |
| O=c1[nH]c(/C=C/c2cccc(Br)c2)nc2ccccc12 | 2.1% (inactive) |
| CCCCC(=O)NNC(=S)NC(=O)C(c1ccccc1)c1ccccc1 | 69.1% (active) |
| Cc1c(C(=O)N2CCN(c3ccc(F)cc3)CC2)oc2c1C(=O)CCC2 | -1% (inactive) |
| O=[N+]([O-])c1ccc(Sc2n[nH]c(-c3ccco3)n2)nc1 | -1.5% (inactive) |
| CC1(C)S[C@@H]2[C@H](NC(=O)COc3ccccc3)C(=O)N2C1C(=O)OCc1ccccc1 (stereo partly specified) | 2.2% (inactive) |
| COc1cc(OC)cc(C(=O)Nc2nnc(SCC(=O)NCC3CCCO3)s2)c1 (stereo unspecified) | -0.7% (inactive) |
| Cc1cc(C)n(CCNS(=O)(=O)c2ccc(Cl)cc2)n1 | 0% (inactive) |
| O=c1cc(O)c(-c2cccc(C(F)(F)F)c2)c(Cl)[nH]1 | 3.7% (inactive) |
| CCCCCCCCCCCCN1C(=O)CSC1c1cccnc1 (stereo unspecified) | 62.4% (active) |
| CCCCCCc1cc2cc(-c3nnc(-c4ccccc4)o3)c(=O)oc2cc1O | 96.2% (active) |
